Results reported in PubChem BioAssay (NCATS).
Results filed as inconclusive are left out. Activity calls are given as the source filed them. Calls come from the whole dose curve; as a rule, active = well fitted curve in the direction sought with a large enough effect; inconclusive = small, poorly fitted or top-dose-only effect, or another doubt; inactive = no such curve, though single readings can be large; an effect the other way counts as inactive or inconclusive.

Tests used:
[1] = target: Glutathione peroxidase 1 (Homo sapiens) (UniProt P07203); assay: Primary qHTS Assay for Inhibitors of Recombinant Selenoprotein Glutathione Peroxidase 1 (GPX1) (AID 1845191); note: nearly all actives have a fitted effect of over 65% in size
Chain of Glutathione peroxidase 1 (Homo sapiens) (P07203 whole entry, looked up): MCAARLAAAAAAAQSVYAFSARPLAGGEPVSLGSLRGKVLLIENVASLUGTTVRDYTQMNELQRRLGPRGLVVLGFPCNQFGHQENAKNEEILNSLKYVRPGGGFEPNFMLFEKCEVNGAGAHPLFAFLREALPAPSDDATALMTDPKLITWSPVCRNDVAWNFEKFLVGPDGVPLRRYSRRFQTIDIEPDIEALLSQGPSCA
In short: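 Recombinant GPX1 (10 nM final) was preincubated with compound for 30 min at room temperature, then reacted with 1 mM GSH, 0.5 mM CHP, 0.5 mM NADPH and 100 nM glutathione reductase; NADPH fluorescence (340/450 nm) was read at 0 and 15 min.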

[2] = target: Phospholipid hydroperoxide glutathione peroxidase GPX4 (Homo sapiens) (UniProt P36969); assay: Primary qHTS Assay for Inhibitors of Recombinant Selenoprotein Glutathione Peroxidase 4 (GPX4) (AID 1845192); note: nearly all actives have a fitted effect of over 65% in size
Chain of Phospholipid hydroperoxide glutathione peroxidase GPX4 (Homo sapiens) (P36969 whole entry, looked up): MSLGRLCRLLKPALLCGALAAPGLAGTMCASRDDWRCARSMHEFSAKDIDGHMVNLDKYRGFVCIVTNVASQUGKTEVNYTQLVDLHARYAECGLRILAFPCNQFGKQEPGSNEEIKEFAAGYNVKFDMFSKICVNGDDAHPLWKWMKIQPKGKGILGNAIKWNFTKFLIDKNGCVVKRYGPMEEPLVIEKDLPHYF
In short: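 GR-coupled readout: 100 nM GR, 1 mM GSH, 0.5 mM NADPH; NADPH fluorescence (ex 340/em 450 nm) read at t=0 and after 15 min RT. GPX4 200 nM, preincubated 30 min with compound; substrate 0.5 mM CHP.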

[3] = target: Luciferin 4-monooxygenase (Photinus pyralis) (UniProt P08659); assay: Primary firefly luciferase (FLuc) qHTS assay for identification of artifact compounds. (AID 1845220); note: nearly all actives have a fitted effect of over 60% in size
In short: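 Reaction readout was CCD-imaged luminescence, taken 5 min after adding 10 nM purified firefly enzyme to compound-treated wells holding 10 uM luciferin and ATP in pH 7.6 buffer.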

[4] = test system: Nanoluciferase (engineered Oplophorus gracilirostris luciferase); assay: Primary Nanoluciferase (NLuc) qHTS assay for identification of artifact compounds. (AID 1845222); note: potency is the fitted concentration of half-maximal effect
In short: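 Concentration-response data were obtained by luminescence after 5 min with Nano-Glo substrate at 1:100. The enzyme was diluted S16 NLuc-expressing cell medium, preincubated with compound for 15 min at RT. Curves were fitted with a 4-parameter Hill model.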

[5] = Primary fluorescence-based thiol-reactive (MSTI) qHTS assay for identification of artifact compounds. (AID 1845221); note: nearly all actives have a fitted effect of over 65% in size; note: potency is the fitted concentration of half-maximal effect;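 for activity change, negative = thiol reactive: series mostly up to about 54 µM; thiol-reactive compounds lower the probe fluorescence signal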
In short: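 Compounds were incubated 1 h at room temperature in the dark with the MSTI probe (4 uM) in PBS pH 7.4, 2% DMSO. Signals were normalized between Acetyl-MSTI and MSTI.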

[6] = Primary redox qHTS assay for identification of artifact compounds. (AID 1845223);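 note: 0% = DMSO and 100% = reference compound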
In short: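 Amplex Red (25 uM) and HRP (250 mU/mL) in HBSS, with compounds for 15 min, then 250 uM DTT for 30 min, room temperature, dark. Fluorescence 525/598 nm read; normalized to DMSO and 10 uM DA3003; Hill fit.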

COc1ccc(CNc2nc(N(CCO)CCO)nc3c2ncn3C(C)C)cc1
inactive: Potency [1] | Potency [2] | Potency [3] | Potency [4]

COc1cc(N2CCC(N3CCN(C)CC3)CC2)ccc1Nc1ncc(Cl)c(Nc2ccccc2P(C)(C)=O)n1
inactive: Potency [1] | Potency [2] | Potency [3] | Potency [4]

Cc1cnc(-c2ccccc2C(C)C)nc1NCc1ccc(-n2ccnn2)cc1
inactive: Potency [1] | Potency [2] | Potency [3] | Potency [5] | Potency [6]

CCC(C)C(=O)O[C@H]1[C@H](O)[C@@]2(COC(C)=O)C(CC1(C)C)C1=CCC3[C@@]4(C)CC[C@H](O[C@@H]5O[C@H](C(=O)O)[C@@H](O)[C@H](O)[C@H]5O)[C@@](C)(CO)C4CC[C@@]3(C)[C@]1(C)C[C@@H]2O (some centres not stated)
inactive: Potency [1] | Potency [2] | outcome [3] inactive [at 11.6 µM] | activity change, negative = thiol reactive [5] 57.8% [at 11.5 µM] | redox activity (% of DA3003) [6] 14.3% [at 11.5 µM]

C=C(CCC1C(C)(O)CCC2C(C)(C)C(O)CCC12C)C(O)CO (configuration not stated)
inactive: Potency [1] | Potency [2] | Potency [3] | Potency [6]
active: Potency [5] 13.1 µM

COc1cc(CCc2ccc(OCC=C(C)C)cc2)cc(OC)c1OC
inactive: Potency [1] | Potency [2] | Potency [3] | Potency [4]

CS/C=C/C(=O)O[C@@H]1CCC2=CC(=O)C(=C(C)C)C[C@]2(C)[C@H]1C
inactive: Potency [1] | Potency [2] | Potency [3] | Potency [5] | Potency [6]

CC(C)c1cc2c(N3CCN(C4=NCC(C)(C)S4)CC3)ncnc2s1
inactive: Potency [1] | Potency [2] | Potency [3] | Potency [5] | Potency [6]

C=C[C@@]1(C)CCC2C(=CCC3[C@]2(C)CCC[C@@]3(C)C(=O)O)C1 (some centres not stated)
inactive: Potency [1] | Potency [2] | Potency [3] | Potency [4]

CCC/C=C/C=C/C1CC(O)C2(O)C(=O)OCC12 (configuration not stated)
inactive: Potency [1] | Potency [2] | Potency [3] | Potency [4]

C#CCOc1ccc2c(c1)c(-c1ccc(C(C)C)cc1)nc(=O)n2C(C)C
inactive: Potency [1] | Potency [2] | Potency [3] | Potency [5] | Potency [6]

O=C(Cc1c(F)cccc1F)Nc1cc(OCc2ccc(Cl)cc2)ccn1
inactive: Potency [1] | Potency [2] | Potency [3] | Potency [5] | Potency [6]

CC(=O)O[C@H]1CC[C@]2(C)[C@H]3CC[C@]4(C)Oc5oc(C)cc(=O)c5C[C@H]4[C@]3(C)CC[C@H]2C1(C)C
inactive: Potency [1] | Potency [2] | Potency [3] | Potency [5] | Potency [6]

O=S(=O)(Nc1cc(Cl)c(Oc2cnc3ccccc3c2)c(Cl)c1)c1ccc(Cl)cc1Cl
inactive: Potency [1] | Potency [2] | Potency [3] | Potency [5] | Potency [6]

Cc1nnc(-c2ccc(-c3ccc(C(=O)Nc4ccc(O)c(N5CCN(C)CC5)c4)cc3)c(C)c2)o1
inactive: Potency [1] | Potency [2] | Potency [3]
active: Potency [4] 1.51 µM

CC(C)(O)C(=O)N1CCN(c2ccc(C(F)(F)F)c(C3=C(c4c[nH]c5ccccc45)C(=O)NC3=O)c2)CC1
inactive: Potency [1] | Potency [2] | Potency [3] | Potency [6]
active: Potency [5] 3.36 µM

O=C(NCCCNC(=O)c1ccc[nH]c1=O)c1cc(-c2ccccc2)on1
inactive: Potency [1] | Potency [2] | Potency [3] | Potency [5] | Potency [6]

C=C1[C@@H](OC(C)=O)CC[C@@]2(C)[C@@H](OC(C)=O)[C@H](OC(C)=O)C3=C(C)C[C@H](OC(=O)C(C)CC)[C@@H]([C@@H](OC(C)=O)[C@H]12)C3(C)C (some centres not stated)
inactive: Potency [1] | Potency [2] | Potency [3] | Potency [4]

CCOC(=O)C1=Cc2ccc(C(F)(F)C(F)(F)F)cc2N=C(N)C1
inactive: Potency [1] | Potency [2] | Potency [3] | Potency [5] | Potency [6]

CC(C)CC(=O)c1c(O)cc2c(c1O)C(CC(C)C)C1=C(O2)C(C)(C)C(=O)C(C)(C)C1=O (configuration not stated)
inactive: Potency [1] | Potency [2] | Potency [3] | Potency [4]

C=C1C(=O)OC2/C=C(\C)CC/C=C(\C)CC(OC(C)=O)C12 (configuration not stated)
inactive: Potency [1] | Potency [2] | Potency [3] | Potency [5] | Potency [6]

Cc1cc(-c2cc(OC(=O)c3ccccc3)ccc2Cl)cc2nnc(Nc3ccc(OCCN4CCCC4)cc3)nc12
inactive: Potency [1] | Potency [2] | Potency [3] | Potency [4] | Potency [6]

CC[C@H](C)/C=C(C)/C=C/C1=CC2=C(Cl)C(=O)[C@](C)(O)[C@H](OC(C)=O)[C@H]2CO1
inactive: Potency [1] | Potency [2] | Potency [3] | Potency [4] | Potency [6]

CC1(CO)CC2C(O)C3=C(CC(C)(O)C2C1)C(=O)OC3 (configuration not stated)
inactive: Potency [1] | Potency [2] | Potency [3] | Potency [4] | Potency [6]

CN(C)c1cccc(Oc2cnc(Nc3cccc(O)c3)nc2)c1
inactive: Potency [1] | Potency [2] | Potency [3] | Potency [4] | Potency [6]

Cc1c(F)ccc(C(=O)Nc2cc([N+](=O)[O-])ccc2N2CCN(C)CC2)c1Cl
inactive: Potency [1] | Potency [2] | Potency [3] | Potency [4] | Potency [6]

C=C1CC[C@@H](O)[C@]2(C)CC[C@H]3C(=C)C(=O)O[C@@H]3[C@@H]12
inactive: Potency [1] | Potency [2] | Potency [3] | Potency [4] | Potency [6]

O=S(=O)(Nc1ccccc1N1CCCCC1)c1ccc(Cl)s1
inactive: Potency [1] | Potency [2] | Potency [3] | Potency [4] | Potency [6]

O=c1[nH]cnc2c([C@@H]3N[C@H](CO)[C@@H](O)[C@H]3O)c[nH]c12
inactive: Potency [1] | Potency [2] | Potency [3] | Potency [4] | Potency [6]
